The campaign covered roughly 69,000 compounds. About 8,600 (12%) showed an effect of 50% or more. Only a selection was taken, and strong results are over-represented in it overall.

The subject of the test is Plasmodium berghei. The test is described as follows: Screen against P. berghei liver stage (PbLuc), transformed with Luciferase, at 10uM. It is filed as functional, HepG2. To be noted: tested at 10 uM.
Take `O=C(c1cccnc1Oc1ccc(Cl)cc1)N1CC[C@@H](O)C1`: the INHIBITION was 11.5%. The figure for `CCC(Nc1nc(C(C)C)nc2c1cnn2C)c1ccc(O)cc1` (configuration not stated) is 15.5%; for `CCc1ccccc1OCC(=O)N1CCOCC1c1ncon1` (configuration not stated) it is 60.5%.

With `CNS(=O)(=O)c1ccsc1C(=O)OC`, the INHIBITION is given as 37.6%. As for `CN(Cc1ccccc1Cl)C(C(=O)O)c1ccc(F)c(CO)c1` (configuration not stated), the figure is 63.8%; as for `Cc1ccc(CC2COc3ccccc3C2)c(N)n1` (configuration not stated), -6.18%. As for `O=C(c1csnn1)N1CCc2[nH]nc(COc3cccc(Cl)c3)c2C1`, the figure is 73%; as for `O=C(N1CCCC1)C1(Cc2ccc(-c3cccs3)cc2)CCNC1` (configuration not stated), 50.9%; as for `Cc1ccc(C(=O)N2CCOCC3(CCN(C4CCOCC4)C3)C2)o1` (configuration not stated), 14.1%. As for `CC(C)c1noc(CN(CCC2CCCCC2)CC(N)=O)n1`, the INHIBITION is listed as 34%. For `CCOc1ccc(C(=O)CCC(=O)NCc2csc(N)n2)cc1C`, the INHIBITION is 56.1%. As for `Cc1ccncc1C(=O)N1C[C@H]2CN(CC3CCC3)C[C@@]2(C(=O)O)C1`, the figure is 42.3%; as for `N#Cc1cccc(OCc2ccoc2C(=O)N2CCCCC2)c1`, -105%; as for `CCN(CC)c1ncc(CNC2CCc3nc(C(C)C)nn3C2)s1` (configuration not stated), -3.54%. The figure for `Cc1ccc(CN2Cc3nnn(C)c3C(COCc3ccccc3)C2)s1` (configuration not stated) is 78.7%; for `N#Cc1ccc2c(c1)CN(C(=O)C1CC=CC1)C2c1cnco1` (configuration not stated) it is 34.9%. As for `Cc1nc(CNC(=O)NCc2cccnc2N(C)C)cs1`, the figure is -27.8%; as for `O=C(NCC1CCN(c2ncccn2)CC1)c1cnccn1`, 71.8%. Consider `CN(C)C(=O)N[C@@H]1CN(S(C)(=O)=O)[C@@H]2CCCO[C@@H]21`, for which the INHIBITION was 60%. As for `CNC(=O)[C@H]1C[C@H]2OCC[C@H]2N(CC2CC2)C1`, the figure is 10.5%; as for `CC1(C)CC(CC(=O)N2CC(C)(C)[C@@](C)(O)C2)CC(C)(C)N1`, 70.2%; as for `O=C(NC1CC1)[C@@H]1CCO[C@@H]2CCN(CC3CCC3)C[C@@H]21`, 91%. As to `COc1ccc(C)cc1NC(=O)Cn1nc(C)c(C#N)c1N`, the INHIBITION is 16.8%. As for `CC(=O)Nc1nc(CN2CCCC2c2cnn(C)c2)cs1` (configuration not stated), the figure is 34.9%. The figure for `CCSCc1nc(O)c2nnn(C3CCN(Cc4ccoc4)CC3)c2n1` is 18.39%; for `CC1COCCN1C(=O)c1cnccn1` (configuration not stated) it is 53.5%. For the compound `CNC(=O)[C@H]1C[C@H]2OCC[C@H]2N(CC2CCOCC2)C1`, the INHIBITION stood at 10.5%. The figure for `CC(C)CS(=O)(=O)N1C[C@@H]2C[C@H](C(=O)N3CCOCC3)[C@H](C1)O2` is 83.2%. As for `CCc1nc(C)c(C(=O)N2CCCC(c3noc(C)n3)C2)s1` (configuration not stated), the figure is 45.4%. As for `CCn1nc2c(cc1=O)CN(Cc1nc(-c3cccnc3)no1)CC2`, the figure is -56.575%; as for `Cc1nn(C)c(C)c1CCC(=O)N1CCCC(n2cncn2)C1` (configuration not stated), 27.6%; as for `Cc1ccc(CN2CC(O)CN(C(=O)C3CC3)CC2=O)cc1` (configuration not stated), 7.85%.

As to `O=C(N[C@@H]1CCN(Cc2cccc3nonc23)C[C@H]1O)c1cccnc1`, the INHIBITION is recorded as 12.9%. As for `Cc1nc(NCC2CC2)nc2c1COCC21CCN(C(=O)C(C)(C)C)C1` (configuration not stated), the INHIBITION is listed as 49.7%.

Consider `CC(C)c1cc(C2CCN(Cc3cc(F)cc(F)c3)CC2)[nH]n1`, for which the INHIBITION stood at 49.5%. The figure for `Cc1ccc2c(c1)OC(C)CN2C(=O)CCc1cccnc1` (configuration not stated) is 43.4%; for `O=C(O)CC(NC(=O)CCCc1cccs1)c1ccc(F)cc1` (configuration not stated) it is 18.4%. As for `Cc1cc(F)c(S(=O)(=O)NCC(C)(C)N)cc1F`, the INHIBITION amounted to 37.6%. As for `COCCNC(=O)c1sc2ccccc2c1C1CCC(CN)CC1` (configuration not stated), the figure is 3.48%; as for `CCc1noc(C2CCCCN2C(=O)c2cc(C)on2)n1` (configuration not stated), 22.6%. The figure for `COCc1nn(C)c2c1CCN(Cc1cnn(C)c1)C2` is -17.1%; for `COc1ncccc1CNC(=O)c1cc(Cl)ccn1` it is -22.8%. Take `Nc1nc(CC(=O)N2CCCC(CCc3cccc(F)c3)C2)cc(=O)[nH]1` (configuration not stated): the INHIBITION is 7.3%. For `CCN1CCN(C)C2(CCN(C(=O)CC(F)(F)F)CC2)C1=O`, the INHIBITION stood at 71.3%. The figure for `COC(=O)C1CCCN1C(=O)c1ccc(-n2nc(C)cc2C)cc1` (configuration not stated) is -16.8%; for `O=C(c1cnc(Cc2c(Cl)cccc2Cl)nc1O)N1CCNCC1` it is 43.9%.

As for `O=C(NC[C@H]1OC[C@@H](NCc2ccccc2)[C@@H]1O)Nc1ccccc1`, the INHIBITION turned out to be 17.7%. As for `CCC(C(=O)NCc1nc(C)cc(C(F)(F)F)n1)n1cccn1` (configuration not stated), the figure is 8.08%. As for `O=c1ccc(-c2cccs2)nn1CN1CCOC(c2ccccc2)C1` (configuration not stated), the figure is -16.5%. As for `Cc1cc(CN2CCC(CNS(=O)(=O)c3ccc(C)s3)CC2)c(C)o1`, the figure is 49.7%; as for `CN(Cc1ccccc1)CC1(O)CCCN(CC(C)(C)C)C1=O` (configuration not stated), 51.8%; as for `CS(=O)(=O)NCC1CCCCN1Cc1ccccc1C#N` (configuration not stated), -27.6%. Take `CNC(=O)CC1c2cccnc2C(=O)N1Cc1ccccc1` (configuration not stated): the INHIBITION is reported as 19.2%. For `Cc1ccccc1N(CC(=O)NCCc1nnc2n1CCC2)S(C)(=O)=O`, the INHIBITION was -9.51%.

Turning to `CCN(CC)C(=O)Cn1cc(C(=O)NCCc2nc(C)c(C)s2)nn1`, the INHIBITION is 39%. The figure for `CCN(CC)S(=O)(=O)c1ccc(C(F)(F)F)cc1C#N` is 27.6%; for `COCC1CC2(CCN(Cc3cnn(C)c3)CC2)CN1C(C)C` (configuration not stated) it is 37.5%; for `O=C(NC1CCC1)[C@@H]1CCO[C@@H]2CCN(CCc3ccccc3)C[C@H]21` it is 53.5%. On to `OC1(CNCCSCc2ccccc2)CCCNC1` (configuration not stated), for which the INHIBITION worked out at 55.4%. The figure for `CCCN(Cc1ccccn1)Cc1ccccc1OC` is 45.2%. The figure for `CO[C@@H]1CCN(Cc2ccccn2)[C@@H]2CN(Cc3ccco3)C[C@@H]21` is 20.9%; for `COCC1(NC(=O)C(c2ccc(F)cc2)N(C)C)CCCC1` (configuration not stated) it is 21.1%. As for `O=C(c1ccc2c(c1)OCCCO2)N1CCCC(n2cccn2)C1` (configuration not stated), the figure is 7.12%; as for `CN(Cc1nc2ccccc2c(=O)[nH]1)C[C@@H]1CCCN2CCCC[C@H]12`, 42.6%.

With `O[C@@H]1CC(CNCc2ccc(Cl)cc2)(COc2cccnc2)C[C@@H]1O` (some centres not stated), the INHIBITION is listed as -26.2%. As for `Cc1n[nH]c(CCC(=O)N2CCOC(Cc3ccccc3)C2)c1C` (configuration not stated), the figure is 7.19%; as for `O=C(Cc1ccccc1)NCCNC(=O)c1scnc1Cl`, 46.2%; as for `CCCc1ccc(CN2C[C@H]3C(=O)N(CC4CC4)C[C@@]3(C(=O)O)C2)o1`, 6.28%. On to `CCCSCC(=O)NCc1cccc(CN(C)CC)c1`, for which the INHIBITION is 39.8%. As for `Cc1cccc(CN2CCCC3(CCN(c4cccnc4)C3=O)C2)n1` (configuration not stated), the figure is 29%; as for `CCOCC(=O)NCC1(NC(C)c2ccccc2)CCOCC1` (configuration not stated), 42%.

As to `CCn1cnc(NC(=O)N2CCC(c3ccc(F)cc3)C2)n1` (configuration not stated), the INHIBITION is 31.6%. `CN1CCCN(C[C@@H]2CN(C(=O)CC3CCC3)C[C@@H]2CO)CC1`: the INHIBITION was found to be -6.91%. As for `O=C1[C@H]2CN(C(=O)[C@H]3CCCO3)C[C@H]2CN1CCN1CCCC1`, the figure is 1.34%; as for `O=C(NC1CC1)[C@H]1C[C@H]2OCC[C@H]2N(CC2CCOCC2)C1`, 25.4%; as for `CN(C)CCN1C[C@@H]2CN(C(=O)C3CC=CC3)C[C@@H]2C1=O`, 8.31%. For the compound `CC(C)NC(=O)N1CCC2(CC1)CN(C(=O)NC(C)C)CCO2`, the INHIBITION was 11.8%.

(Values after ChEMBL document CHEMBL4513216, “Probing the Open Global Health Chemical Diversity Library for Multistage-Active Starting Points for Next-Generation Antimalarials” (ACS Infect Dis, 2020).)
